Measured values: the supplement of paper PMC10849652
Of roughly 7,900 targets only a part is listed; those with a hit were picked by preference. About 0.6% of all pairs of compound and target were hits.

Sequence of UniProt Q15111 (Q15111 whole entry, looked up): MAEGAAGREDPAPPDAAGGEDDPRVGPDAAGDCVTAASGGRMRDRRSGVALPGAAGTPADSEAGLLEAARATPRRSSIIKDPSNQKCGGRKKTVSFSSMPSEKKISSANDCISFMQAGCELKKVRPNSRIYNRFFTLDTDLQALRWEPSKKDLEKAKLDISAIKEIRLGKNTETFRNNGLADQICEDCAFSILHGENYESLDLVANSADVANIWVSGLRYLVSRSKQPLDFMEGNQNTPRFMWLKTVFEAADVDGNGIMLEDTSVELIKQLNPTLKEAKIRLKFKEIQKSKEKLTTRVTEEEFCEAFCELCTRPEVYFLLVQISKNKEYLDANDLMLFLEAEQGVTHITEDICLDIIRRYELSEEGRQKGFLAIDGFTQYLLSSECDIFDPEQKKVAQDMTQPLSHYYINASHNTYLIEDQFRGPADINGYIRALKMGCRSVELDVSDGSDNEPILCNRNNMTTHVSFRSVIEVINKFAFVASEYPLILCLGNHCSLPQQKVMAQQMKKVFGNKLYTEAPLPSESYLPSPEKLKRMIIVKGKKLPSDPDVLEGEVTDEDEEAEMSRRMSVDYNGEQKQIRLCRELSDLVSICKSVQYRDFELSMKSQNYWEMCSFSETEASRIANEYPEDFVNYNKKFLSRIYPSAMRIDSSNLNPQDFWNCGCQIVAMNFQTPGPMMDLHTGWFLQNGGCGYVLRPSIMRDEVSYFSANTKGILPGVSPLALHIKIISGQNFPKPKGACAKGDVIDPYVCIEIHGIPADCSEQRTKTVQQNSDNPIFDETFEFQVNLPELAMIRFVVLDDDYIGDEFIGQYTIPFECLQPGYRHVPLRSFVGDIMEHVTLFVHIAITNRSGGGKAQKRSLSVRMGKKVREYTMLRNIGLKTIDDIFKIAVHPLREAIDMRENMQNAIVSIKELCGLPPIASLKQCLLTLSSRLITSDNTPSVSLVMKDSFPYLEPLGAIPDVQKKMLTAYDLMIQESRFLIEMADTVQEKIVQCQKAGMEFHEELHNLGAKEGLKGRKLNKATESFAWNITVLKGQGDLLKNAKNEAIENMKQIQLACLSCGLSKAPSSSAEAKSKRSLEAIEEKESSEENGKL
Sequence of UniProt Q00577 (Q00577 whole entry, looked up): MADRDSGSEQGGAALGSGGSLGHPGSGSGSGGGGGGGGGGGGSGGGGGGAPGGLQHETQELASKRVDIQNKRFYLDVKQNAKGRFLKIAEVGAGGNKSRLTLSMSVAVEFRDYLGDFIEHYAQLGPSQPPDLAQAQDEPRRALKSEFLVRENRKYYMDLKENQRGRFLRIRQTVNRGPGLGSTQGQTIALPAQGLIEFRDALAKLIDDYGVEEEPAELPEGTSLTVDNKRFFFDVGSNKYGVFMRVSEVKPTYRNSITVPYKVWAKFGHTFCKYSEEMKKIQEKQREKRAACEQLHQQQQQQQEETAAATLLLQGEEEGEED
Sequence of UniProt O15355 (O15355 whole entry, looked up): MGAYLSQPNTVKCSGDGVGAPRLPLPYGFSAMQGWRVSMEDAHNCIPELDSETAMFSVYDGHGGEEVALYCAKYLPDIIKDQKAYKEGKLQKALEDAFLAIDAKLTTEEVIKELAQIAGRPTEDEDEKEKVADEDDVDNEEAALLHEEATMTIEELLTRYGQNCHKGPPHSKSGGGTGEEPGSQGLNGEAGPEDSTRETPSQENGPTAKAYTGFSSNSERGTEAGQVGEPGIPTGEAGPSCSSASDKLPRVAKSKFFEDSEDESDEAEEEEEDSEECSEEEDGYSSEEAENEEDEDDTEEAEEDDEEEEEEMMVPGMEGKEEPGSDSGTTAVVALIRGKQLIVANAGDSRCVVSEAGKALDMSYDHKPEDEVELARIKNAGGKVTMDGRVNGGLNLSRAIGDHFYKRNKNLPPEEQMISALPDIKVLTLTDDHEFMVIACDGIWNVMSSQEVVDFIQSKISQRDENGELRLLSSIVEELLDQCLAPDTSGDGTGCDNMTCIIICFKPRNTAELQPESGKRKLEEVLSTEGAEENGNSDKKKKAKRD
Sequence of UniProt Q12974 (Q12974 whole entry, looked up): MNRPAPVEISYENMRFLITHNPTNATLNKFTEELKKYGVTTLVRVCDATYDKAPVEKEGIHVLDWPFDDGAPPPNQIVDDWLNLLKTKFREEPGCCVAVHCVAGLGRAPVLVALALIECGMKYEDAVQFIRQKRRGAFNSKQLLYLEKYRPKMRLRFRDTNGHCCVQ
Sequence of UniProt P31321 (P31321 whole entry, looked up): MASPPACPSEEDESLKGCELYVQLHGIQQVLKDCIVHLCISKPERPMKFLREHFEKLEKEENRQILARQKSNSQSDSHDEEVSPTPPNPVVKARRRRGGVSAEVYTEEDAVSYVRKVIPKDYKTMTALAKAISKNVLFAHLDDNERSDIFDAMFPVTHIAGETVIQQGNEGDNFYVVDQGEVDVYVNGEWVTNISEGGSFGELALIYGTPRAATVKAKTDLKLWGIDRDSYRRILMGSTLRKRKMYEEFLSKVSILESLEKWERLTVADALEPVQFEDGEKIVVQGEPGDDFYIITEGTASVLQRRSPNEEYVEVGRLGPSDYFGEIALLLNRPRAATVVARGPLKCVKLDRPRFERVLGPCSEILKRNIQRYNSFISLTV
Sequence of UniProt Q15054 (Q15054 whole entry, looked up): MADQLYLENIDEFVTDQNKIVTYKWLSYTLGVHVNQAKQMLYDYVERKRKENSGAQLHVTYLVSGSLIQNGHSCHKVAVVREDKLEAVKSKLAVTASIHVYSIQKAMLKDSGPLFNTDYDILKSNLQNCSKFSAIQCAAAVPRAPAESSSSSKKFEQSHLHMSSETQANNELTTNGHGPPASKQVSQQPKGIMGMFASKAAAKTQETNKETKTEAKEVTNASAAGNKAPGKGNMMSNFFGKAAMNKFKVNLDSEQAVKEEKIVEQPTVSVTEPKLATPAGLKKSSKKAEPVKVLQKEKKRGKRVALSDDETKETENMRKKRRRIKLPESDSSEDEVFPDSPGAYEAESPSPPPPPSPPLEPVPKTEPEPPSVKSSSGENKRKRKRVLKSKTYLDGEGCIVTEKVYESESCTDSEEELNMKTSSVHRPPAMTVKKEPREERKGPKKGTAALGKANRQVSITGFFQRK
Sequence of UniProt P28072 (P28072 whole entry, looked up): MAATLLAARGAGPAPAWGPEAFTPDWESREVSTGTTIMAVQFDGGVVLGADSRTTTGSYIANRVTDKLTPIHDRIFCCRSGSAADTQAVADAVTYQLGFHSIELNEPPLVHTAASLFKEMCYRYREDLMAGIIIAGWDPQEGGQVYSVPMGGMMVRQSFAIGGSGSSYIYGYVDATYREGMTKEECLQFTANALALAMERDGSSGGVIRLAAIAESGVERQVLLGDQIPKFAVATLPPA
Sequence of UniProt P25788 (P25788 whole entry, looked up): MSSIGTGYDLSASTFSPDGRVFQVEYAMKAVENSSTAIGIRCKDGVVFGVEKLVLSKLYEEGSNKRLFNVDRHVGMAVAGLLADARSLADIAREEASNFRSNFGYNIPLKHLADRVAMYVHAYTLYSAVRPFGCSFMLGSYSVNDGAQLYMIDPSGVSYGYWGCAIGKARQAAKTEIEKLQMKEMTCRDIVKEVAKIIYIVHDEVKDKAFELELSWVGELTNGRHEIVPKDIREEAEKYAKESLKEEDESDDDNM
Sequence of UniProt Q8WUK0 (Q8WUK0 whole entry, looked up): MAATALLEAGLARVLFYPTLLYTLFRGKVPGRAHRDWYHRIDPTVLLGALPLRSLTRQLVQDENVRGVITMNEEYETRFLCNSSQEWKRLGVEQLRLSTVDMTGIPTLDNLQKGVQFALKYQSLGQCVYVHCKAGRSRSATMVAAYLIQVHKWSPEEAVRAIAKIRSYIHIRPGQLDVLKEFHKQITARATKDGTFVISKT
Sequence of UniProt P50897 (P50897 whole entry, looked up): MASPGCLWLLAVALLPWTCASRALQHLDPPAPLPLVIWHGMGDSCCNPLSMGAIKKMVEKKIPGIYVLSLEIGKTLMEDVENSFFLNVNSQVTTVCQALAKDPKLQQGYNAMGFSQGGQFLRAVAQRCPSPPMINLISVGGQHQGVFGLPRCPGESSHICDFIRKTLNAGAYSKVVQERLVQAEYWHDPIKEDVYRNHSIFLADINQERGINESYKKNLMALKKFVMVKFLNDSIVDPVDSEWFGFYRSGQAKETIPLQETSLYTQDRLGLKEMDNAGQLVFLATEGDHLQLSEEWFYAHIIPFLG
Sequence of UniProt O43164 (O43164 whole entry, looked up): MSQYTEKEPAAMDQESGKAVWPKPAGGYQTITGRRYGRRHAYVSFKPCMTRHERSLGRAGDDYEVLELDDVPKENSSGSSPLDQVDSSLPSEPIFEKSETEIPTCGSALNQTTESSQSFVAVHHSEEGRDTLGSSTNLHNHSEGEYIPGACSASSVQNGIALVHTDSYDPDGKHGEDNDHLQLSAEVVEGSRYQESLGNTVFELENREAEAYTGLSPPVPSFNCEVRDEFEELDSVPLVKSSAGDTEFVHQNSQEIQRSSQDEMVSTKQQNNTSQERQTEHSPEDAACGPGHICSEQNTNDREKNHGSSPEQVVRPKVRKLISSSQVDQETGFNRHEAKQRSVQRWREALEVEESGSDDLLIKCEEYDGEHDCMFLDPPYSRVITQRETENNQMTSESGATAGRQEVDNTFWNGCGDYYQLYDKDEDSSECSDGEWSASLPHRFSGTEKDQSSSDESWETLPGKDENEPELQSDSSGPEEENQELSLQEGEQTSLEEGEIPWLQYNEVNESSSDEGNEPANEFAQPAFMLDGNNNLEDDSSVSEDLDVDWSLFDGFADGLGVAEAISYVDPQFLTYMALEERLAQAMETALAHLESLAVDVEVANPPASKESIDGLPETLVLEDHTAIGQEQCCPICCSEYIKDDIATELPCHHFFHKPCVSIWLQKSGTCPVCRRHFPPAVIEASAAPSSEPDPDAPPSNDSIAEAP
Sequence of UniProt Q96A00 (Q96A00 whole entry, looked up): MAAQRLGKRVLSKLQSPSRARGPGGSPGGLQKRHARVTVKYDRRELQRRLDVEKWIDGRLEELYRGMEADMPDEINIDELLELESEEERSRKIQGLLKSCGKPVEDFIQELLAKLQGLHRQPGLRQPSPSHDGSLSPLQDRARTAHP

The targets below were run with CC(=O)c1cnc2ccc(-c3cc(Cl)c(O)c(Cl)c3)nc2c1N[C@H]1CC[C@H](CN(C)C)CC1 (assay: log2 fold change, soluble protein after heating vs DMSO (PISA); higher = thermal stabilisation; K562 cells, 10 uM, 30 min; active = over 0.2 and 3.5 SD of the protein, either way, in both replicates (recomputed)).
How it was run: (§1)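 K562 cells at 2×10^6 cells/mL were treated for 30 min with 10 μM compound, and aliquots were heated for 3 min over 48°C-58°C before pooling. Extraction used PBS with 0.5% NP-40 at 4°C, and soluble protein was the supernatant after 21,000xg for 90 min, measured by TMTpro 16plex LC-MS/MS with channel sums equalised. Thermal stability values, relative to control samples and from duplicates, are log2 fold changes.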
With PLIN2 (UniProt Q99541) the log2 fold change was 0.005 (inactive). PCGF2 (UniProt P35227) was tested, and the log2 fold change was -0.164 (inactive). With PRKAR1B (UniProt P31321) the log2 fold change was -0.112 (inactive). For PSMB6 (UniProt P28072), the log2 fold change was 0.049 (inactive). For PGGHG (UniProt Q32M88), the log2 fold change was -0.013 (inactive). With PTGFRN (UniProt Q9P2B2) the log2 fold change was -0.111 (inactive). PLCL1 (UniProt Q15111) was tested, and the log2 fold change was 0.08 (inactive). PURA (UniProt Q00577) was tested, and the log2 fold change was 0.169 (inactive). For PPT1 (UniProt P50897), the log2 fold change was 0.008 (inactive). PKN2 (UniProt Q16513) was tested, and the log2 fold change was -0.797 (active). For PTPMT1 (UniProt Q8WUK0), the log2 fold change was -0.131 (inactive). With PTMA (UniProt P06454) the log2 fold change was 0.127 (inactive). In the case of POGLUT1 (UniProt Q8NBL1), the log2 fold change is reported as -0.047 (inactive). POLR2C (UniProt P19387) was tested, and the log2 fold change was 0.227 (inactive). PRPF38B (UniProt Q5VTL8) was tested, and the log2 fold change was -0.646 (active). With PSMA3 (UniProt P25788) the log2 fold change was 0.008 (inactive). In the case of PJA2 (UniProt O43164), the log2 fold change is reported as 0.091 (inactive). With PTP4A2 (UniProt Q12974) the log2 fold change was 0.065 (inactive). For PCYT1B (UniProt Q9Y5K3), the log2 fold change was -0.072 (inactive). With PPP1R14A (UniProt Q96A00) the log2 fold change was 0.036 (inactive). With PIK3CB (UniProt P42338) the log2 fold change was 0.082 (inactive). POLD3 (UniProt Q15054) was tested, and the log2 fold change was -0.043 (inactive). For PSMD11 (UniProt O00231), the log2 fold change was 0.086 (inactive). In the case of PMM1 (UniProt Q92871), the log2 fold change is reported as -0.011 (inactive). With PIP4P2 (UniProt Q8N4L2) the log2 fold change was -0.028 (inactive). In the case of PIGT (UniProt Q969N2), the log2 fold change is reported as -0.009 (inactive). For POLR2I (UniProt P36954), the log2 fold change was 0.425 (active). In the case of PPP6R1 (UniProt Q9UPN7), the log2 fold change is reported as 0.039 (inactive). For PRKCQ (UniProt Q04759), the log2 fold change was -2.02 (active). POLR1A (UniProt O95602) was tested, and the log2 fold change was 0.022 (inactive). With PRPSAP2 (UniProt O60256) the log2 fold change was 0.074 (inactive). PSME4 (UniProt Q14997) was tested, and the log2 fold change was -0.023 (inactive). In the case of PPM1G (UniProt O15355), the log2 fold change is reported as -0.098 (inactive). With PRKAR2B (UniProt P31323) the log2 fold change was -0.833 (active). PKN1 isoform 2 (UniProt Q16512) was tested, and the log2 fold change was -1.2 (active). With PRCP (UniProt P42785) the log2 fold change was 0.014 (inactive).

Each target was assayed with CC(C)(C)Cn1c(N)nc2ccc(-c3[nH]c(C(C)(C)C)nc3-c3ccc(F)cc3)nc21 [ralimetinib] in the same assay as above.
How it was run: as §1
For PLIN2 (UniProt Q99541), the log2 fold change was -0.065 (inactive). For PCGF2 (UniProt P35227), the log2 fold change was -0.036 (inactive). In the case of PRKAR1B (UniProt P31321), the log2 fold change is reported as 0.143 (inactive). For PSMB6 (UniProt P28072), the log2 fold change was -0.045 (inactive). For PGGHG (UniProt Q32M88), the log2 fold change was 0.136 (inactive). For PTGFRN (UniProt Q9P2B2), the log2 fold change was -0.029 (inactive). PLCL1 (UniProt Q15111) was tested, and the log2 fold change was 0.125 (inactive). In the case of PURA (UniProt Q00577), the log2 fold change is reported as 0.064 (inactive). With PPT1 (UniProt P50897) the log2 fold change was -0.072 (inactive). For PKN2 (UniProt Q16513), the log2 fold change was 0.085 (inactive). PTPMT1 (UniProt Q8WUK0) was tested, and the log2 fold change was -0.144 (inactive). For PTMA (UniProt P06454), the log2 fold change was 0.251 (inactive). POGLUT1 (UniProt Q8NBL1) was tested, and the log2 fold change was 0.162 (inactive). In the case of POLR2C (UniProt P19387), the log2 fold change is reported as 0.102 (inactive). With PRPF38B (UniProt Q5VTL8) the log2 fold change was -0.025 (inactive). For PSMA3 (UniProt P25788), the log2 fold change was 0.037 (inactive). PJA2 (UniProt O43164) was tested, and the log2 fold change was -0.004 (inactive). For PTP4A2 (UniProt Q12974), the log2 fold change was 0.051 (inactive). With PCYT1B (UniProt Q9Y5K3) the log2 fold change was 0.011 (inactive). For PPP1R14A (UniProt Q96A00), the log2 fold change was 0.218 (inactive). With PIK3CB (UniProt P42338) the log2 fold change was 0.013 (inactive). POLD3 (UniProt Q15054) was tested, and the log2 fold change was -0.001 (inactive). With PSMD11 (UniProt O00231) the log2 fold change was 0.076 (inactive). In the case of PMM1 (UniProt Q92871), the log2 fold change is reported as -0.024 (inactive). With PIP4P2 (UniProt Q8N4L2) the log2 fold change was 0.005 (inactive). With PIGT (UniProt Q969N2) the log2 fold change was 0.022 (inactive). With POLR2I (UniProt P36954) the log2 fold change was -0.079 (inactive). For PPP6R1 (UniProt Q9UPN7), the log2 fold change was -0.01 (inactive). With PRKCQ (UniProt Q04759) the log2 fold change was -0.02 (inactive). With POLR1A (UniProt O95602) the log2 fold change was 0.153 (inactive). For PRPSAP2 (UniProt O60256), the log2 fold change was -0.013 (inactive). For PSME4 (UniProt Q14997), the log2 fold change was -0.024 (inactive). In the case of PPM1G (UniProt O15355), the log2 fold change is reported as -0.044 (inactive). In the case of PRKAR2B (UniProt P31323), the log2 fold change is reported as -0.039 (inactive). For PKN1 isoform 2 (UniProt Q16512), the log2 fold change was 0.006 (inactive). In the case of PRCP (UniProt P42785), the log2 fold change is reported as -0.01 (inactive).
